This is part of a sample that, as a whole, favours compounds with a hit. Of some 83,000 tested, about 20% had one in any assay.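 How to read the values: 0–100, growth inhibition (40 = 60% inhibited); 0, no net growth; -100 to 0, cell death (-40 = 40% of starting cells died; -100 = all dead).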 Unmarked numbers belong to inactive results. Calls of active or inactive are those of the source.

The subject of this experiment is NCI-H522 lung. Nature of the experiment: NCI-60 one-dose screen, 48 h (100 = growth as untreated, 0 = no growth, -100 = all killed). As to conditions: 10 µM unless noted. The procedure:
Growth inhibition of the NCI-H522 human Non-Small Cell Lung tumor cell line is measured as a screen for anti-cancer activity. Cells are grown in 96 well plates and exposed to the test compound for 48 hours. Compounds are tested at a single concentration, which is 10^-5 M for most compounds. The reported endpoint is percent growth (GI% or GIPRCNT), where numbers from 0 - 100% represent growth inhibition, and numbers from -100% - 0 represent cell death. For example, a value of 40 represents 60% growth inhibition. A value of 0 means no net growth occurred over the course of the experiment. A value of -40 indicates 40% of cells at the beginning of the experiment died by the end of the experiment. A value of -100 means all cells are dead at the end of the experiment.
NCI-60 Human Tumor Cell Lines Screen was performed using the standard one-dose NCI protocol, which is described in more detail at https://dtp.cancer.gov/discovery_development/nci-60/default.htm.
Compounds with GIPRCNT values below 10 were considered active. Activity score was based on GIPRCNT using the following formula: […]
Score is 0 for GIPRCNT values of 100 or above, 50 for GIPRCNT values of 0, and 100 for GIPRCNT values of -100.
For `O=C1Nc2ccccc2C12CC(c1ccccc1)=NN2` (stereo not given), the growth was 24.6%.

As to `C[C@@]1(N2C(=O)OC[C@@H]2c2ccccc2)C(=O)N([C@H](CC(=O)N2CCC(N3CCCCC3)CC2)C(=O)NCc2cccc(C(F)(F)F)c2)[C@@H]1/C=C/c1ccccc1`, the growth was -9.84% (active).

In the case of `CCOC(=O)c1c2c(n3ccc(NC(=O)CCN4CCOCC4)cc13)C(=O)c1ncccc1C2=O`, the growth was -20.5% (active).

With `CCOC(=O)c1cnc2ccc(OC)cc2c1Nc1cccc(S(=O)(=O)NC)c1`, the growth was 99.8%.

Regarding `CC(C)n1cc2c(N)ncnc2n1`, the growth is 99.3%.

In the case of `OCC1C2C=CC(C2)C1CO` (stereo not given), the growth was 97%.

On to `O=c1c2cccc3c(NC4CCCCC4)ccc(c32)c2nc3ccccc3n12`, for which the growth was 61.5%.

For the molecule `CC/C=C\C[C@H](O)C/C=C1/C(=O)C=C[C@@H]1C/C=C\CCCC(=O)NC(C)C`, the growth is -35.5% (active).

Regarding `COc1ccc(-c2nc(Nc3cc(C)[nH]n3)c3ccccc3n2)cc1`, the growth was 8.31% (active).

Turning to `O=S(=O)(Nc1ccc(F)c(Cl)c1)c1ccc(-c2cnc(C3CC3)o2)cc1`, the growth is -11.5% (active).

Consider `CN1CCN(c2ccc3nc(-c4ccc5nc(-c6ccc(OCCC(C)(C)C)cc6)[nH]c5c4)[nH]c3c2)CC1`, for which the growth was -38% (active).

Take `O=C(Nc1cccc2c1C(=O)c1cccc(Nc3cccc4c3C(=O)c3cccc(NC(=O)c5ccccc5)c3C4=O)c1C2=O)c1ccccc1`: the growth was 112%.

Take `O=C(O)c1cccnc1Br`: the growth is 84.8%.

Turning to `CSc1nc(NCCO)c(C#N)c(-c2cccc(N)c2)n1`, the growth is 87.4%.

As to `O=c1[nH]c(-c2ccccn2)nc2sc3c(c12)CCCCC3`, the growth was 20.8%.

Consider `CCOC(=O)c1c2ncccc2n2c(=O)n(-c3ccc(Cl)cc3)nnc12`, for which the growth was 71.1%.

For `C[C@]12C[C@@H](c3ccoc3)OC(=O)[C@@H]1CC[C@]1(C)[C@@H]2CC[C@@H](O)[C@]1(C)O`, the growth is 55.5%.

As for `O=C1OC2C(I)C3CC2C1C3c1ccccc1` (stereo not given), the growth was 110%.

`COc1cc(NCCCCN=C(N)NC(N)=NC(C)C)c2ncccc2c1`: the growth is -6.15% (active).

Consider `N=c1c2ccccc2nc2n1CCCCC2`, for which the growth was 116%.

For the molecule `CC[C@H](Nc1nc(N)nc(C)c1C#N)c1nc2cccc(NCc3ccc(C(=O)NO)cc3)c2c(=O)n1-c1ccccc1`, the growth is -37.6% (active).

Take `O=C(Nc1ccc(F)cc1)Nc1ccc(CCO)cc1`: the growth is 93.8%.

For `O=C(CO[N+](=O)[O-])Nc1ccc(C(=O)/C=C/c2ccc(Cl)cc2)cc1`, the growth is 38.7%.

On to `CC1CN(Cc2ccco2)C(=S)N(c2ccccc2)C1=O` (stereo not given), for which the growth is 92.9%.

Regarding `COc1ccc2nc3cc(Cl)ccc3c(N3CCN(c4ccnc(N5CCOCC5)n4)CC3)c2c1`, the growth was -51.4% (active).

With `NC(=S)N/N=C/c1ccc(OCc2ccccc2)cc1`, the growth is -24.1% (active).

On to `O=C1/C(=C/c2ccc(Cl)cc2Cl)CN(S(=O)(=O)c2ccccc2)C/C1=C\c1ccc(Cl)cc1Cl`, for which the growth is -34.1% (active).

`Cn1cc(-c2csc(-c3cn(C)c4ncccc34)n2)c2ccccc21`: the growth was -18.8% (active).

As for `NC1=CC(=O)C(=O)c2ccccc21`, the growth was 80.6%.

Regarding `CC1=C(C)C(=O)OC([C@](C)(O)[C@]2(O)CC[C@@]3(O)[C@@H]4C[C@H]5O[C@]56CC=CC(=O)[C@]6(C)[C@H]4CC[C@]23COC(=O)c2ccc(C)o2)C1` (stereo not given in full), the growth was -68.7% (active).

Regarding `COC(=S)SCN(CSC(=S)OC)c1ccc(Cl)cc1`, the growth is 79.9%.

With `O=S(=O)(NCCCNc1cc(-c2cn(-c3ccccc3)nc2-c2cccc(O)c2)ccn1)c1ccccc1`, the growth is 52.5%.

Consider `CCN1CCN(Cc2ccc(NC(=O)Nc3nc4ccc(Oc5ccnc(C(=O)NC)c5)cc4s3)cc2C(F)(F)F)CC1`, for which the growth is -46.5% (active).

For `C=C1CC2(OC1=O)C(=O)Nc1ccccc12` (stereo not given), the growth was -45.7% (active).

As for `CCCCN(CCCC)Cc1c(C)[nH]c2cc(OC)ccc2c1=O`, the growth is 94.6%.

As for `C=C(CN1CCN(c2cccc(C(F)(F)F)n2)CC1)c1ccc(C(=O)Nc2ccccc2N)cc1`, the growth was -45.3% (active).

`COc1ccc(S(=O)(=O)NCCCNc2cc(-c3c(-c4cccc(OC)c4)nc4sccn34)ccn2)cc1`: the growth was 52.7%.

As for `Nc1cc2ccncc2c2ccccc12`, the growth was 98.4%.

For `O=C1/C(=C\c2cn(C(=O)c3ccc(Cl)cc3)c3ccccc23)c2ccccc2N1c1c(Cl)cccc1Cl`, the growth was 90.9%.

With `C=C1C(=O)O[C@H]2[C@H]1CC/C(Cn1cc(Cn3ccc4cc(Cl)ccc43)nn1)=C\CC[C@@]1(C)O[C@@H]21`, the growth is -76% (active).

These data come from PubChem BioAssay (NCI).
